Hits are enriched below; roughly 6.3% of the tested compounds scored in any of these assays.
HepG2 viability – kills HepG2 cells in TGF-b inhibitor counter-screen; AID 588856; 410,000 compounds, 0.76% hits; Potency, µM (titrated, usually from 46.1 µM), for the others: at the top dose activity change, negative = cytotoxicity, usual class: cytotoxic; HepG2 CAGA-GFP viability, ATP luminescence, 18 h
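CellTiter-Glo luminescence gave cytotoxicity after 18 hours at 37 degrees C. The cells were HepG2 CAGA-GFP in 1% FBS DMEM, stimulated with 500 pg/mL TGF-beta after compound addition. %Activity was normalised to no-cell wells (complete cell-killing) and DMSO (no toxicity), and curves were fitted and classified.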
ATXN2 expr inh – inhibitors of ATXN2 expression | HEK-293 ATXN2-luciferase reporter, luminescence, 24 h | Potency, µM (titrated, usually from 57 µM), for inactives: top-dose activity change, negative = inhibition, hits mostly inhibitors | 360,000 compounds, 0.72% hits; also: % is scaled to controls: 0 for no effect and ±100 for the full control effect; nearly all actives have a fitted effect of over 55% in size
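ATXN2-luciferase reporter cells (luciferase flanked by upstream and downstream ATXN2 gene portions) were treated 24 h at 37 °C with compounds at up to 57 uM. SteadyGlo luminescence gave expression; GF-AFC fluorescence gave viability.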
S2 tox – cell viability loss in ATXN counter-screen. S2 cells (HEK-293 line with an ATXN2-luciferase reporter) viability, CellTiter-Fluor protease fluorescence, 24 h. Potency, µM (titrated, usually from 56.7 µM), usual class: cytotoxic. 400,000 compounds, 0.49% hits; also: nearly all actives have a fitted effect of over 40% in size
Gal4-VP16 FLuc – inhibits Gal4-VP16 luciferase reporter, ROR gamma counter-screen | Drosophila S2 Gal4-VP16 UAS-luciferase, luminescence, 20 h | Potency, µM (top dose mostly 53.6 µM), inactives show top-dose activity, negative = inhibition, most hits filed as inhibitors | 310,000 compounds, 3.5% hits | AID 2546;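 also: Gal4-VP16 expression switched on by copper sulfate through the metallothionein promoter; % is scaled to controls: 0 for no effect and ±100 for the full control effect; nearly all actives have a fitted effect of over 50% in size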
TGFb SMAD3 inh – inhibitors of TGF-b signaling | HepG2 CAGA-GFP TGF-b/SMAD3 reporter, GFP fluorescence, 18 h; TGF-beta stimulated, 500 pg/mL final | Potency, µM (highest dose often 46.1 µM), without a hit: top-dose activity, negative = inhibition, usual class: inhibitors | 410,000 compounds, 1.2% hits | AID 588855; also: % is scaled to controls: 0 for no effect and ±100 for the full control effect; nearly all actives have a fitted effect of over 65% in size
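TGF-beta reporter screen: HEPG2 CAGA-GFP, 1% FBS, 500 pg/mL TGF-beta final, 18 h; per-cell GFP summed per well; curves fitted and categorized by class.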
RORgamma inh – inhibitors of mouse ROR gamma transcriptional activity; Drosophila S2 Gal4-RORgamma UAS-luciferase reporter, 20 h; P51450; Potency, µM (top dose mostly 53.6 µM), inactives show at the highest dose activity change, negative = inhibition, actives largely listed as inhibitors; 310,000 compounds, 5.4% hits; also: % is scaled to controls: 0 for no effect and ±100 for the full control effect; nearly all actives have a fitted effect of over 60% in size
Target sequence (P51450 whole entry, looked up, the tested form may be a part): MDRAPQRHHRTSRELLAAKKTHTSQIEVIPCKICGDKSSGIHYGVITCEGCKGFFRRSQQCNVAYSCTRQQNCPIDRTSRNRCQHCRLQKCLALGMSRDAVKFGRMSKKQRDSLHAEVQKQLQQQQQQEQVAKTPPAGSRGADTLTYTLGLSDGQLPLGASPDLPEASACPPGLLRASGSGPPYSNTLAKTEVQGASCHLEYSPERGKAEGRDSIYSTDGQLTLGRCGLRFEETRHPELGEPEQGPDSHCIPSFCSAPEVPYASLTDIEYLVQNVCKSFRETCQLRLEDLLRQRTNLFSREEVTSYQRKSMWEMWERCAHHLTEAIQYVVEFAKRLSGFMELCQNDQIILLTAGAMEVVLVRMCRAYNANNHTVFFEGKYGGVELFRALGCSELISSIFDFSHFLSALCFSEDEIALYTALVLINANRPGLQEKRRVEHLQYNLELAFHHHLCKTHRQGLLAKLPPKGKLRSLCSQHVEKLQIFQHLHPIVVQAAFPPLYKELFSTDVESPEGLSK
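Schneider cells (Drosophila), stable Gal4 DBD–ROR gamma + UAS-luc; 1 hr cmpd preincubation; Cu2+ induction 700 uM final; 20 hr ambient; luminescence.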
Numbers without * were called inactive; i = inactive; ? = inconclusive; . = not tested or not shown; [ ] = another dose, or the depositor's remark. Calls follow the shape of the dose curve; as a rule, active = well fitted curve in the direction sought with a large enough effect; inconclusive = small, poorly fitted or top-dose-only effect, or another doubt; inactive = no such curve, though single readings can be large; an effect the other way counts as inactive or inconclusive. Potency is read from the fitted curve at half-maximal effect.

SMILES | HepG2 viability | ATXN2 expr inh | S2 tox | Gal4-VP16 FLuc | TGFb SMAD3 inh | RORgamma inh
CCOC(=O)N1CCN(C(=S)NC(=O)/C=C/c2ccc(C)cc2)CC1 | 2% | 13% | i | 5.6µM* | ? | 5µM*
CC(=O)c1ccc(NC(=S)N2CCCC(CO)C2)cc1 (stereo not drawn) | -6% | 12% | i | -14% | 12% | -43%
CCOC(=O)c1c(NC(=O)c2cccs2)sc2c1CC(C)(C)OC2 | 0.1µM* | -11% | i | -16% | -22% | 8%[10 µM]
Cc1ccc(-n2c(C)nc3c(cnn3-c3ccc(C)c(C)c3)c2=O)cc1C | -22% | 13% | i | -18% | ? | ?
CCC(=O)Nc1cc2[nH]c(=O)cc(C)c2cc1C | -5% | -18% | . | -8% | 20% | -26%
COc1cccc(NC(=S)N(Cc2ccco2)C(C)c2ccco2)c1 (stereo not drawn) | -47% | 5% | i | 18µM* | ? | ?
CCSc1nc2c(c(=O)[nH]c(=O)n2C)n1C/C=C(/C)Cl | 7.1µM* | 2% | i | -12% | 4% | 13%
Cc1ccnc(NC(=O)c2ccc3c(c2)OCO3)c1 | -28% | -27% | i | ? | ? | 13µM*
COc1ccc(Cl)cc1N1C(=O)[C@@H]2C[C@H]1CN2Cc1nc2ccccc2nc1C | . | . | i | . | . | .
COc1cc(OC)cc(C(=O)NCCc2csc(-c3cccc(C)c3)n2)c1 | -34% | . | . | . | ? | .
CN(C)C(=O)COc1ccccc1C(=O)OCC(=O)Nc1ccc(Oc2ccc(Br)cc2)cc1 | -7% | . | . | . | -9% | .
c1ccc(-c2ccc(-c3nccc4ccccc34)[nH]2)cc1 | . | . | . | 10µM* | . | 5µM*
COC(=O)c1ccc(CN2CCOc3ccc(C(O)c4cccnc4)cc3C2)cc1 (stereo not drawn) | . | . | i | . | . | .
CC(C)(C)OC(=O)N1CCC(c2c(C(=O)N3CCN(C4CCCCC4)CC3)cnn2-c2ccccc2)CC1 | 1% | . | i | -9% | 4% | 2%
O=C(N/N=C/c1ccccc1O)c1ccc2c(c1)OCO2 | -13% | ? | i | 1.8µM* | -26% | 0.56µM*
CNc1nc2cc([N+](=O)[O-])c([N+](=O)[O-])cc2nc1NC | -3% | ? | i | -23% | 7.1µM* | 13%
O=c1[nH]c2ccccc2n1CCCN1CCN(C(c2ccccc2)c2ccccc2)CC1 | . | 32µM* | ? | -3% | . | -1%
CC(=O)NC(c1ccccc1)c1nc(-c2cc(F)cc(F)c2)cs1 (stereo not drawn) | 2% | 15% | i | . | 23% | .
O=C1C=C(Nc2ccccc2)c2ccccc2C1=O | 3.5µM* | ? | 28µM* | ? | 3.2µM* | ?
Cc1cc(C)n(CCNC(=O)c2cc(COc3ccc4ncccc4c3)on2)n1 | -8% | -32% | i | ? | -10% | ?
S=c1[nH]nc(Cc2cccs2)n1-c1ccccc1Cl | -9% | -31%[11.3 µM] | i | ? | -4% | 6.3µM*
O=C(Nc1ccc(Cl)cc1)c1cnn2c1NC(c1ccccc1)=CC2c1ccccc1 (stereo not drawn) | -31% | ? | . | . | ? | .
O=C(NC(=S)Nc1ccc(Cl)cn1)C12CC3CC(CC(C3)C1)C2 | 11% | . | i | 4µM* | -2% | 6.3µM*
c1ccc(CN2CCC(Nc3nc(-c4cccnc4)nc4ccccc34)CC2)cc1 | -62% | ? | i | -2% | 16µM* | -26%
COc1ccc2nc3cc(Cl)ccc3c(NCCCN3CCN(CCCNc4c5ccc(Cl)cc5nc5ccc(OC)cc45)CC3)c2c1 | . | . | . | -20% | . | 3%
SMILES | HepG2 viability | ATXN2 expr inh | S2 tox | Gal4-VP16 FLuc | TGFb SMAD3 inh | RORgamma inh
Cc1ccc(C(=O)Nc2ccc3ncccc3c2)cc1 | -16% | -37% | ? | 11µM* | 0% | 14µM*
COc1ccccc1CCN1CCCC(CN(C)CC(C)(C)CO)C1 (stereo not drawn) | -24% | -12% | i | -5% | 0% | 18%[1.91 µM]
FC(F)(F)c1cccc(NC(=S)Nc2ccc(Cl)c(Cl)c2)c1 | -27% | ? | i | ? | ? | ?
Cc1nn2c([nH]c(=O)c3ccccc32)c1C=O | 0% | -2% | i | 11µM* | -5% | 4.5µM*
Cc1ccccc1C(=O)N1CCN(c2ccc(NC(=S)NC(=O)c3cccs3)cc2)CC1 | -12% | . | ? | 5.6µM* | ? | 2.8µM*
O=S(=O)(N1CCN(c2nc(-c3cccs3)nc3ccccc23)CC1)C(F)(F)F | -21% | . | . | . | 18% | .
Cc1ccc2c(Cl)cc(Cl)c(OCC(=O)Nc3cc(S(=O)(=O)N(C)C)ccc3C)c2n1 | -24% | ? | i | ? | -11% | -138%
CCN1CCN(C(c2ccccc2)c2sc3nc(-c4ccco4)nn3c2O)CC1 (stereo not drawn) | -24% | . | . | . | . | .
Cc1ccc(CNC(=O)c2ccc(N3CCCC3=O)cc2)cc1 | -2% | 35% | i | 2% | 0% | 10%
COc1ccc(S(=O)(=O)N2CCC(C(=O)N[C@@H](C)C(=O)NCc3ccccn3)CC2)cc1 | -1% | . | i | . | 3% | .
Cc1ccc(-n2c(=O)c3c4c(sc3n3c(=S)[nH]nc23)CCC4)cc1 | 3% | . | i | -3% | -7% | 11µM*
CC1=NN(c2ccc(C(=O)OC(C)C)cc2)C(=O)/C1=C\C=C\c1ccco1 | -5% | -16% | i | ? | -9% | 14µM*
COc1cc(CN2CCC(C(=O)NC(c3ccc(-c4ccccc4)cc3)c3cnccn3)CC2)cc(OC)c1 (stereo not drawn) | 22µM* | ? | ? | . | ? | .
COc1ccc(C(=O)NCc2nnc(SCC(=O)Nc3nnc(C)s3)o2)cc1OC | -4% | -1% | i | -1% | -8% | ?
O=C(N/N=C\C=C\c1ccco1)c1cncc(Br)c1 | -33% | -2% | i | ? | ? | 2.2µM*
COc1ccc(CNC(=O)Nc2nc(C(N)Cc3ccc(F)cc3)cs2)cc1 (stereo not drawn) | -96% | ? | ? | . | ? | .
COc1ccc(CN2CCNC(=O)C2CC(=O)N(C)C2CCOCC2)cc1OC (stereo not drawn) | -11% | . | i | . | -3% | .
Cc1ccccc1NC(=O)c1c(C)oc2ccc(O)c(CN3CCCC3)c12 | -22% | -31% | ? | . | 3% | .
O=C(N/N=C/c1cn(-c2ccccc2)nc1-c1cccs1)c1ccc(Cl)cc1 | -27% | -5% | i | 5µM* | ? | 2.5µM*
Cc1cc2c(cc1C)CSC(c1ccccc1O)SC2 | -105% | -23% | ? | -18% | 16µM* | -25%

From PubChem BioAssay
